Here are results for 22 molecules from PubChem BioAssay.

Molecules are shown by their SMILES. Activity calls are given as the source filed them. Unless noted, no rule for the calls is given here.

Assay [1] deals with XIP peptide (Xip251-270) binding. Nature of the assay: small-molecule binders of XIP peptide, primary screen, biochemical, small-molecule microarray, fluorescence 635/667 nm, 0.1 µg/mL protein (AID 1182). Conditions: fluorescent protein binding, 635 nm, higher = more signal, called active from +8 up or from −8 down.
A further assay relates to XIP peptide (Xip251-270). Put plainly: small-molecule binders of XIP peptide, primary screen, biochemical, small-molecule microarray, fluorescence 635/667 nm, 0.5 µg/mL protein (AID 1183). Conditions: small-molecule microarray binding, fluorescence 635 nm; higher = more signal.
Assay [2] in a line: Plasmodium falciparum growth inhibition, primary screen, strain 3D7, DAPI fluorescence, 100 nL (AID 1184).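 Also: parasites grown inside human red blood cells in medium with human serum.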 Conditions: P. falciparum 3D7 growth, 3 d, higher = more signal.
The target of assay [3] is Homeobox protein Hox-A13 (Mus musculus) (UniProt Q62424). Nature of the assay: inhibitors of HoxA13-DNA binding, primary screen, biochemical, fluorescence polarization, labeled oligonucleotide (AID 1185). Conditions: 15 min, higher = more signal, called active from +8 up or from −8 down.
Homeobox protein Hox-A13 (Mus musculus), sequence (Q62424 whole entry, looked up): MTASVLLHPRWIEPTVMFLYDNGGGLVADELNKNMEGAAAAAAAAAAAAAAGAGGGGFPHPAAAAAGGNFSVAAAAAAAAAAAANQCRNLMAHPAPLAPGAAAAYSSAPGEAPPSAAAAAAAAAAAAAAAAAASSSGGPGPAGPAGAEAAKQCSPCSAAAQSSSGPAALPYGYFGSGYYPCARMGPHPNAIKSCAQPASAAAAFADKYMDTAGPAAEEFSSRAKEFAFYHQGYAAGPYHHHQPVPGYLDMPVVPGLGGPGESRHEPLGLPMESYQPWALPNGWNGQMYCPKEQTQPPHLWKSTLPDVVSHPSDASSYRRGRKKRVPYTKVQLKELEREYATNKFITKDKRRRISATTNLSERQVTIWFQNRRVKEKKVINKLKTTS
The nature of assay [4]: inhibitors of hydroxyurea-induced Chk1 phosphorylation, primary screen, imaging, HeLa, phospho-Chk1 antibody, percent positive cells (AID 1186). Conditions: hydroxyurea-induced phospho-Chk1 immunofluorescence imaging, higher = more signal.
A short description of assay [5]: inhibitors of hydroxyurea-induced Chk1 phosphorylation, primary screen, imaging, HeLa, phospho-Chk1 nuclear intensity (AID 1187). Conditions: hydroxyurea-induced phospho-Chk1 immunofluorescence imaging, higher = more signal.

Take `[N-]=[N+]=NCc1ccccc1C[C@@]1(C(=O)N2CCOCC2)N=C(c2ccc(OCCCO)cc2)O[C@@H]1c1ccccc1CN=[N+]=[N-]`: the composite z-score in assay [1] is 1.16 (inactive); in the assay on XIP peptide (Xip251-270) it was 0.788. Besides, the z-score in assay [2] was -2.36; in assay [3] it was 0.223 (inactive); in assay [4], -0.544 (inactive); in assay [5], -0.629 (inactive).

Turning to `COC(=O)C[C@H]1O[C@]2(C(=O)N(Cc3ccccc3)c3ccc(NC(C)=O)cc32)[C@@H](C)[C@@H]1[Si](C)(C)c1ccc(OC)cc1`, the composite z-score was 0.337 (inactive) in assay [1] and 0.27 in the assay with XIP peptide (Xip251-270). Further, the z-score was -3.05 in assay [2], -3.04 (inactive) in assay [3], 0.918 (inactive) in assay [4] and 0.536 (inactive) in assay [5].

In the case of `C=CCNC(=O)[C@@H]1[C@H]2C(=O)O[C@H](c3ccccc3)[C@H](c3ccccc3)N2[C@H](c2ccccc2OCCO)[C@@]12C(=O)Nc1ccc(C#CC3=CCCCC3)cc12`, the values for the composite z-score (in assay [1]; in the assay with XIP peptide (Xip251-270)) were 1.02 (inactive) and 0.691, respectively. In addition, the z-score is -2.17 in assay [2], 1.71 (inactive) in assay [3], 0.0372 (inactive) in assay [4] and 0.464 (inactive) in assay [5].

As to `CCOC(=O)C[C@H]1[C@H](OC(=O)Cc2ccc3c(c2)OCO3)[C@@H](NC(=O)c2ccc(-c3ccccc3)cc2)c2cc(OCCCO)ccc2N1C(=O)c1ccccc1`, the composite z-score in assay [1] is -0.238 (inactive); in the assay with XIP peptide (Xip251-270) it was 0.729. Further, the z-score was -1.77 in assay [2], -1.88 (inactive) in assay [3], -0.467 (inactive) in assay [4] and -0.214 (inactive) in assay [5].

`COC(=O)C(CC#Cc1ccc2c(c1)[C@]1(C(=O)N2)[C@H](c2ccc(OCCO)cc2)N2[C@H](c3ccccc3)[C@H](c3ccccc3)OC(=O)[C@H]2[C@@H]1C(=O)NC[C@H](O)c1ccccc1)C(=O)OC`: the results for the composite z-score (in assay [1]; in the assay with XIP peptide (Xip251-270)) were 1.14 (inactive) and 0.836, respectively. The z-score in assay [2] is -1.79; in assay [3], -0.715 (inactive); in assay [4] it was 0.0415 (inactive); in assay [5], 0.364 (inactive).

Regarding `C[C@]1(C(=O)NCc2ccccc2)c2ccccc2C(=O)N(Cc2cc(F)cc(C(F)(F)F)c2)[C@H]1c1ccc(CO)cc1`, the composite z-score was 0.753 (inactive) in assay [1] and 0.518 in the assay on XIP peptide (Xip251-270). Also, the z-score is -0.327 in assay [2], -3.43 (inactive) in assay [3], -0.603 (inactive) in assay [4] and -0.552 (inactive) in assay [5].

For the molecule `CC(C)=CCCC(C)=CC(O)C1C=CC2C(=O)N(c3ccccc3)C(=O)C2N1Nc1ccccc1` (configuration not stated), the values for the composite z-score (in assay [1]; with XIP peptide (Xip251-270)) were 0.634 (inactive) and 0.828, respectively. The z-score was -0.168 in assay [2], -3.67 (inactive) in assay [3], 0.881 (inactive) in assay [4] and 0.352 (inactive) in assay [5].

`COc1ccc(NN2C(C(O)c3ccc(OC)c(OCc4ccccc4)c3)C=CC3C(=O)N(C4CCCCC4)C(=O)C32)cc1` (configuration not stated): the values for the composite z-score (in assay [1]; in the assay on XIP peptide (Xip251-270)) were -0.137 (inactive) and 0.628, respectively. The z-score was -1.02 in assay [2], -1.81 (inactive) in assay [3], -0.487 (inactive) in assay [4] and -0.892 (inactive) in assay [5].

On to `COC(=O)c1ccc(C(O)C2C=CC3C(=O)N(C)C(=O)C3N2NC(=O)OC(C)(C)C)o1` (configuration not stated), for which the composite z-score is 3.49 (inactive) in assay [1] and 0.789 with XIP peptide (Xip251-270). Moreover, the z-score in assay [2] was 0.926; in assay [3], -1.46 (inactive); in assay [4] it was -0.0792 (inactive); in assay [5], -0.0828 (inactive).

In the case of `COc1ccc(C(O)C2C=CC3C(=O)N(C)C(=O)C3N2Nc2ccccc2)cc1OCc1ccccc1` (configuration not stated), the composite z-score was 0.492 (inactive) in assay [1] and 0.879 in the assay with XIP peptide (Xip251-270). Besides, the z-score was 0.039 in assay [2], -4.69 (inactive) in assay [3], 0.593 (inactive) in assay [4] and 0.344 (inactive) in assay [5].

Regarding `C=CC(COC(C)=O)NS(=O)(=O)c1ccc(Br)cc1` (configuration not stated), the composite z-score in assay [1] was 0.264 (inactive); in the assay with XIP peptide (Xip251-270), 0.231. Also, the z-score was 1.95 in assay [2], -0.546 (inactive) in assay [3], 0.363 (inactive) in assay [4] and 0.253 (inactive) in assay [5].

Turning to `CC(=O)NCCCC[C@@H]1NC(=O)[C@H]2C[C@@H](C(=O)NCCCCCC[N+](C)(C)C)[C@@H](c3cccc(OCCO)c3)N2C1=O`, the composite z-score in assay [1] was 1.87 (inactive); in the assay with XIP peptide (Xip251-270) it was 0.893. The z-score in assay [2] was -1.26; in assay [3], -4.59 (inactive); in assay [4], -0.372 (inactive); in assay [5] it was -0.255 (inactive).

Regarding `Cc1c(NC(=O)CC#N)c(=O)n(-c2ccccc2)n1C`, the composite z-score in assay [1] was 0.248 (inactive); in the assay on XIP peptide (Xip251-270), 0.0029. Further, the z-score was -0.0049 in assay [2], -0.631 (inactive) in assay [3], 0.123 (inactive) in assay [4] and 0.239 (inactive) in assay [5].

In the case of `COC(=O)C(CC#Cc1ccc2c(c1)[C@]1(C(=O)N2)[C@H](C(=O)NC[C@H](O)c2ccccc2)[C@H]2C(=O)O[C@H](c3ccccc3)[C@H](c3ccccc3)N2[C@@H]1c1ccc(OCCO)cc1)C(=O)OC`, the composite z-score was 0.518 (inactive) in assay [1] and 0.736 in the assay with XIP peptide (Xip251-270). Also, the z-score was -2.15 in assay [2], -2.24 (inactive) in assay [3], -0.0625 (inactive) in assay [4] and -0.136 (inactive) in assay [5].

On to `[N-]=[N+]=NCc1ccccc1[C@@H]1OC(c2ccc(OCCCO)cc2)=N[C@]1(Cc1ccccc1N=[N+]=[N-])C(=O)NCc1ccccc1`, for which the figures for the composite z-score (in assay [1]; in the assay on XIP peptide (Xip251-270)) were 0.304 (inactive) and 0.442, respectively. In addition, the z-score in assay [2] is -2.29; in assay [3], 1.76 (inactive); in assay [4], -0.76 (inactive); in assay [5], -0.767 (inactive).

With `COCCOC(=O)N1C(=O)[C@@]2(c3ccccc31)[C@H](C(=O)Nc1nc3ccccc3s1)[C@H]1C(=O)O[C@H](c3ccccc3)[C@H](c3ccccc3)N1[C@@H]2c1ccc(OCCO)cc1`, the composite z-score in assay [1] is 0.886 (inactive); with XIP peptide (Xip251-270), 0.805. Further, the z-score in assay [2] is -1.13; in assay [3], 0.34 (inactive); in assay [4], -0.178 (inactive); in assay [5], -0.249 (inactive).

`NC(=O)NCC#Cc1ccc2c(c1)[C@]1(C(=O)N2)[C@H](C(=O)NC[C@H](O)c2ccccc2)[C@H]2C(=O)O[C@H](c3ccccc3)[C@H](c3ccccc3)N2[C@@H]1c1ccc(O)cc1`: the composite z-score in assay [1] was 5.26 (inactive); in the assay with XIP peptide (Xip251-270), 0.432. For the same molecule, the z-score in assay [2] was 0.872; in assay [3], -4.24 (inactive); in assay [4], -0.0342 (inactive); in assay [5] it was -0.468 (inactive).

In the case of `COc1ccc([Si](C)(C)[C@@H]2[C@@H](CCn3cc([C@H](O)c4ccccc4)nn3)O[C@]3(C(=O)N(Cc4ccc(N5C(=O)c6cccc7cccc5c67)cc4)c4ccccc43)[C@H]2C)cc1`, the composite z-score in assay [1] is 1.02 (inactive); in the assay with XIP peptide (Xip251-270) it was 0.182. In addition, the z-score is -2.8 in assay [2], 0.474 (inactive) in assay [3], -0.506 (inactive) in assay [4] and -0.524 (inactive) in assay [5].

Consider `Cc1ccc([C@H]2C(C(=O)O)=C[C@@H](C)N2S(=O)(=O)c2ccc(C)cc2)cc1`, for which the composite z-score in assay [1] is 1.78 (inactive); with XIP peptide (Xip251-270), -0.43. In addition, the z-score in assay [2] is 0.159; in assay [3], -3.09 (inactive); in assay [4], 0.502 (inactive); in assay [5], 0.176 (inactive).

Turning to `O=C1c2ccccc2[C@@]2(Cc3ccccc3N(Cc3ccccc3)C2=O)[C@H](c2ccc(CO)cc2)N1C1CCCCC1`, the composite z-score in assay [1] was -0.204 (inactive); in the assay on XIP peptide (Xip251-270), 0.299. Moreover, the z-score in assay [2] was -0.0438; in assay [3], -1.21 (inactive); in assay [4], 0.0191 (inactive); in assay [5], 0.359 (inactive).

As to `COCCOC(=O)N1C(=O)[C@@]2(c3cc(C#CCC(C(=O)OC)C(=O)OC)ccc31)[C@H](C(=O)N1CCN(c3ncccn3)CC1)[C@H]1C(=O)O[C@H](c3ccccc3)[C@H](c3ccccc3)N1[C@@H]2c1ccc(OCCO)cc1`, the composite z-score in assay [1] is 0.262 (inactive); in the assay with XIP peptide (Xip251-270), 0.698. Moreover, the z-score in assay [2] is -2.22; in assay [3], 2.45 (inactive); in assay [4] it was -0.576 (inactive); in assay [5], -0.833 (inactive).

With `CN(C)C(=O)[C@]1(CCC(=O)OC(C)(C)C)N=C(c2ccc(OCCCO)cc2)O[C@@H]1c1ccccc1N=[N+]=[N-]`, the composite z-score is 0.639 (inactive) in assay [1] and 0.803 with XIP peptide (Xip251-270). Moreover, the z-score in assay [2] was -1.84; in assay [3] it was -6.23 (inactive); in assay [4], 0.201 (inactive); in assay [5], 0.588 (inactive).
